Test [1] in a line: ATG_NFI_CIS: Attagene CIS-FACTORIAL HepG2 Assay for human Nuclear Factor I (NFI) (AID 2282989). As to conditions: HepG2 cis-regulatory reporter, NFI response element transcription; actives raise or lower the signal. Put shortly: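 Multiplexed cis-reporter system in human HepG2 cells reports native TF activity as reporter mRNA induction 24 h post-dose. Fragments labelled with 6-FAM, HpaI-digested and resolved by capillary electrophoresis; activity fitted both directions versus DMSO.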

The target in test [2] is Myc proto-oncogene protein (Homo sapiens) (UniProt P01106). The experiment in a line: ATG_Myc_CIS: Attagene CIS-FACTORIAL HepG2 Assay for human Myelocytomatosis (Myc) Proto-Oncogene Transcription Factor (AID 2282990). As to conditions: HepG2, Attagene cis-reporter transcription factor activity; actives raise or lower the signal. The procedure, abridged: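 Cells of the HepG2 human liver line bear multiple cis-driven reporter transcription units. Reporter mRNA after 24 h exposure is reverse-transcribed, amplified, labelled and resolved by capillary electrophoresis, with gain- or loss-of-signal fitting relative to DMSO.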
Chain of Myc proto-oncogene protein (Homo sapiens) (P01106 whole entry, looked up): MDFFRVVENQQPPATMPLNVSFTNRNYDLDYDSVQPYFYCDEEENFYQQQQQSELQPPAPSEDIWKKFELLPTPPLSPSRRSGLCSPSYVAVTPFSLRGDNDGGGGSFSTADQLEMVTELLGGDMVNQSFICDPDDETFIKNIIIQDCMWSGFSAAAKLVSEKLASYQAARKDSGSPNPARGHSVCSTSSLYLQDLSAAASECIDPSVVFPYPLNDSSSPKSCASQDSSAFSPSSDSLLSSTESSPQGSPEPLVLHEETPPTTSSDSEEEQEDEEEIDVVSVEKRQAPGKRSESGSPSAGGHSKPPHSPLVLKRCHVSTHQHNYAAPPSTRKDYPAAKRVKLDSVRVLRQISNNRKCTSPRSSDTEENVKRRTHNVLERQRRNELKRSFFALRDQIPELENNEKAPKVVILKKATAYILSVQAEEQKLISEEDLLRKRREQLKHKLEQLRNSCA

Test [3] is described as follows: ATG_NRF2_ARE_CIS: Attagene CIS-FACTORIAL HepG2 Assay for human Nuclear Factor Erythroid 2 Related Factor 2 (NFR2) response to Antioxidant Response Elements (ARE) (AID 2282992). Conditions: HepG2 Attagene ARE/NRF2 reporter, transcription factor activity; actives raise or lower the signal. The procedure, abridged:
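Using transiently transfected HepG2 cells exposed for 24 h, reporter mRNA levels were determined by RT-PCR with fluorescent primer extension and capillary electrophoresis, analysed for gain or loss of signal against DMSO.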

The nature of test [4]: ATG_Oct_MLP_CIS: Attagene CIS-FACTORIAL HepG2 Assay for human Octamer-Binding Transcription Factor (Oct) (AID 2282993). As to conditions: HepG2 Attagene cis-factorial Oct reporter, mRNA; actives raise or lower the signal. Put shortly:
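After 24 h compound exposure, transfected HepG2 cells were lysed for total RNA; reporter-specific cDNA was PCR-amplified, fluorescently labelled and sized by capillary electrophoresis. Bidirectional curve fitting used DMSO as baseline.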

Test [5] can be described thus: BSK_3C_uPAR: BioMAP Diversity Plus: 3C Assay for Urokinase-type plasminogen activator receptor (uPAR) Biomarker Activity (AID 2282998). As to conditions: BioMAP 3C HUVEC, uPAR biomarker ELISA; actives raise or lower the signal. The procedure, abridged:
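Values derive from bidirectional curve fitting relative to DMSO, which served as baseline of activity. uPAR was measured by ELISA in human umbilical vein endothelial primary cultures 24 h after compound addition.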

Test [6] is described as follows: BSK_3C_VCAM1: BioMAP Diversity Plus: 3C Assay for Vascular cell adhesion molecule 1 (VCAM1) Biomarker Activity (AID 2282999). Conditions: BioMAP 3C HUVEC, VCAM1 ELISA, cytokine-stimulated; actives raise or lower the signal. Put shortly:
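Activity fitted in both directions relative to DMSO, with ELISA measurement of the surface marker on primary HUVEC (3C) at 24 h post-treatment; parallel SRB staining (0.1% SRB, TCA-fixed, 560 nm) flagged overt cytotoxicity.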

Test [7] in a line: BSK_4H_Eotaxin3: BioMAP Diversity Plus: 4H Assay for Eotaxin 3 Biomarker Activity (AID 2283000).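 Also: CCL26 protein level quantified by ELISA in parallel with SRB cytotoxicity check.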 As to conditions: primary human endothelial cells (HUVEC); actives raise or lower the signal. The procedure, abridged: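 Endothelial primary cells (human umbilical vein) exposed to compound for 24 h. ELISA detection of Eotaxin-3.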
Read-out in test [8]: Intercellular Adhesion Molecule 1 (ICAM1), ICAM1 (gene 3383)
In words: BSK_3C_ICAM1: BioMAP Diversity Plus: 3C Assay for Intercellular Adhesion Molecule 1 (ICAM1) Biomarker Activity (AID 2283003). Conditions: primary human endothelial cells (HUVEC); actives raise or lower the signal. The procedure, abridged:
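ELISA read-out of ICAM-1; HUVEC (primary human), 3C system, 24 h post-dosing; bidirectional fit vs DMSO baseline.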

The nature of test [9]: BSK_3C_Proliferation: Cell Proliferation Assessment in the BioMAP Diversity Plus: 3C Assay (AID 2283006). As to conditions: primary human endothelial cells (HUVEC). The procedure, abridged: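 HUVEC, sub-confluent; 48 h chemical exposure; 10% TCA fix, 0.1% SRB stain, A560 total protein. Gain or loss of signal fitted both directions vs DMSO control.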
Test [10] addresses Peroxisome proliferator-activated receptor gamma (Homo sapiens) (UniProt P37231). The experiment in a line: ATG_PPARg_TRANS: Attagene TRANS-FACTORIAL HepG2 Assay for human Peroxisome Proliferator-activated Receptor-gamma (PPARg) (AID 2283007; active = hit-call score of the fitted dose curve at least 0.9, where 1 is the maximum). Put shortly: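 Liver-derived HepG2 cells expressing an exogenous NR-Gal4 chimera alongside GAL4-UAS reporter genes; 24 h exposure. Fluorescence of reporter RT-PCR products, separated by capillary electrophoresis, gives mRNA induction relative to DMSO.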

In test [11] the target is Nuclear receptor subfamily 1 group I member 2 (Homo sapiens) (UniProt O75469). In words: ATG_PXR_TRANS: Attagene TRANS-FACTORIAL HepG2 Assay for human Pregnane X Receptor (PXR) (AID 2283008; active = hit-call score of the fitted dose curve at least 0.9, where 1 is the maximum). The procedure, abridged: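 Multiplexed TRANS reporter panel in HepG2; this component tracks PXR-Gal4-driven reporter mRNA after 24 h dosing, measured by RT-PCR with capillary electrophoresis fluorescence, fitted against DMSO.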
Chain of Nuclear receptor subfamily 1 group I member 2 (Homo sapiens) (O75469 whole entry, looked up, the tested form may be a part): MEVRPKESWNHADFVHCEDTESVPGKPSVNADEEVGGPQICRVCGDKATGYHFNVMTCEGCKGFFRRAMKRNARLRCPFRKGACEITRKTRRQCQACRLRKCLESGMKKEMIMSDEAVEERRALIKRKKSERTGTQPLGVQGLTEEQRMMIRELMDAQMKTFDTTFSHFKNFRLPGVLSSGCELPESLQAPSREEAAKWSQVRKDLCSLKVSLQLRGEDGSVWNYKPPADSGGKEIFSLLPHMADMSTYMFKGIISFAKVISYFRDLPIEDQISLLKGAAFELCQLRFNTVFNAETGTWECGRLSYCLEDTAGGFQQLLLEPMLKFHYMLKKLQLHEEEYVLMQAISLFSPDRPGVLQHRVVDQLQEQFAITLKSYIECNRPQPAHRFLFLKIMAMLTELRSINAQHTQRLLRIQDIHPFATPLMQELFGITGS

Test [12] concerns the target human Retinoic Acid Receptor gamma (RARg), RARG (gene 5916) (UniProt P13631). In words: ATG_RARg_TRANS: Attagene TRANS-FACTORIAL HepG2 Assay for human Retinoic Acid Receptor gamma (RARg) (AID 2283009; active = hit-call score of the fitted dose curve at least 0.9, where 1 is the maximum). The procedure, abridged:
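Readout: reporter transcript levels via RT-PCR, 6-FAM primer-extension labelling, HpaI digestion and capillary electrophoresis. Cells: HepG2 carrying transfected RARg-GAL4 chimera plus UAS reporter set. Dosing 24 h; DMSO negative control.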

For test [13], the target named is human RAR-related Orphan Receptor beta (RORb), RORB (gene 6096) (UniProt Q92753). The experiment in a line: ATG_RORb_TRANS: Attagene TRANS-FACTORIAL HepG2 Assay for human RAR-related Orphan Receptor beta (RORb) (AID 2283010; active = hit-call score of the fitted dose curve at least 0.9, where 1 is the maximum). Put shortly:
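HepG2, transient MRTU transfection (GAL4-UAS reporters, exogenous NR-Gal4 chimeras); 24 h compound exposure; total RNA → RT-PCR → 6-FAM primer extension → HpaI digest → CE fluorescence. Positive direction vs DMSO baseline.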

Test [14] deals with human RAR-related Orphan Receptor gamma (RORg), RORC (gene 6097) (UniProt P51449). In words: ATG_RORg_TRANS: Attagene TRANS-FACTORIAL HepG2 Assay for human RAR-related Orphan Receptor gamma (RORg) (AID 2283011; active = hit-call score of the fitted dose curve at least 0.9, where 1 is the maximum). Put shortly:
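Activity is scored as increase in GAL4-UAS reporter mRNA over DMSO, detected by fluorescent RT-PCR and capillary electrophoresis in HepG2 cells transiently expressing a RORg-Gal4 chimera, 24 h after dosing.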

Test [15] deals with Cellular tumor antigen p53 (Homo sapiens) (UniProt P04637). In words: ATG_p53_CIS: Attagene CIS-FACTORIAL HepG2 Assay for human p53 Transcription Factor (AID 2282994). As to conditions: HepG2 p53 cis-element reporter, Attagene mRNA; actives raise or lower the signal. The procedure, abridged:
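In HepG2 cells, reporter transcription units under cis-regulatory promoters were transiently introduced. Following 24 h treatment, RNA was processed to labelled, digested cDNA fragments read by capillary electrophoresis; fitting was bidirectional versus DMSO.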

Test [16] has as its target human Peroxisome Proliferator-activated Receptor alpha (PPARa), PPARA (gene 5465) (UniProt Q07869). The experiment in a line: ATG_PPARa_TRANS: Attagene TRANS-FACTORIAL HepG2 Assay for human Peroxisome Proliferator-activated Receptor alpha (PPARa) (AID 2283001; active = hit-call score of the fitted dose curve at least 0.9, where 1 is the maximum;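 as to AC50: potency for gain of reporter signal over DMSO so agonist or activator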). The procedure, abridged:
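Transfected HepG2 cells treated with test chemical for 24 h. RNA isolated, reverse-transcribed with oligo(dT), PCR-amplified, FAM-labelled and HpaI-digested. Fragments sized by capillary electrophoresis; gain-of-signal fit relative to DMSO.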

The target in test [17] is human Peroxisome Proliferator-activated Receptor delta (PPARd), PPARD (gene 5467) (UniProt Q03181). The experiment in a line: ATG_PPARd_TRANS: Attagene TRANS-FACTORIAL HepG2 Assay for human Peroxisome Proliferator-activated Receptor delta (PPARd) (AID 2283002; active = hit-call score of the fitted dose curve at least 0.9, where 1 is the maximum). The procedure, abridged:
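Cell-based TRANS reporter: HepG2, transient MRTU transfection, 24 h exposure. Readout = reporter mRNA (RT-PCR/CE, 6-FAM). Gain-of-signal fit vs DMSO control.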

The target in test [18] is human Retinoic Acid Receptor beta (RARb), RARB (gene 5915) (UniProt P10826). In words: ATG_RARb_TRANS: Attagene TRANS-FACTORIAL HepG2 Assay for human Retinoic Acid Receptor beta (AID 2283004; active = hit-call score of the fitted dose curve at least 0.9, where 1 is the maximum). The procedure, abridged:
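HepG2, transient MRTU transfection, NR–Gal4 chimera, 24 h treatment; RT-PCR plus CE fluorescence detection of reporter mRNA; gain of signal vs DMSO.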

Test [19] concerns the target Retinoic acid receptor alpha (Homo sapiens) (UniProt P10276). The experiment in a line: ATG_RARa_TRANS: Attagene TRANS-FACTORIAL HepG2 Assay for human Retinoic Acid Receptor alpha (RARa) (AID 2283005; active = hit-call score of the fitted dose curve at least 0.9, where 1 is the maximum). The procedure, abridged: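 Reporter transcripts, measured by RT-PCR with fluorescent labeling and capillary electrophoresis after 24 h dosing, reflect activity of an exogenous human RARa–GAL4 fusion in transiently transfected HepG2. Fitted for increase relative to DMSO.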

Records with an inconclusive call do not appear. Active and inactive are the calls of the source. The calls were made as follows, unless noted: active = hit-call score of the fitted dose curve at least 0.9, where 1 is the maximum; inactive = score below 0.9.

Chain of human Peroxisome Proliferator-activated Receptor delta (PPARd), PPARD (gene 5467) (Q03181 whole entry, looked up): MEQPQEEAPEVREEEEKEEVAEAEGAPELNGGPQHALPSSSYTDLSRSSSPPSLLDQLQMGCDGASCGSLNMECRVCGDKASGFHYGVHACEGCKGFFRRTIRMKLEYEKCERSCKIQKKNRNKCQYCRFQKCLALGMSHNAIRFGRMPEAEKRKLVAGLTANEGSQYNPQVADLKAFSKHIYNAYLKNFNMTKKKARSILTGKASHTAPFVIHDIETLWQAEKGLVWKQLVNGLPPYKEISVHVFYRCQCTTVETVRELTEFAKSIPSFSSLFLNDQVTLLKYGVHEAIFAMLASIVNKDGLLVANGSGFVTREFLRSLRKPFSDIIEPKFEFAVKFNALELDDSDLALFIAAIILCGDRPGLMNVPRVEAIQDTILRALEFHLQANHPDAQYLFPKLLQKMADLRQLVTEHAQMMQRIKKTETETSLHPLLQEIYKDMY
Chain of human Retinoic Acid Receptor gamma (RARg), RARG (gene 5916) (P13631 whole entry, looked up, the tested form may be a part): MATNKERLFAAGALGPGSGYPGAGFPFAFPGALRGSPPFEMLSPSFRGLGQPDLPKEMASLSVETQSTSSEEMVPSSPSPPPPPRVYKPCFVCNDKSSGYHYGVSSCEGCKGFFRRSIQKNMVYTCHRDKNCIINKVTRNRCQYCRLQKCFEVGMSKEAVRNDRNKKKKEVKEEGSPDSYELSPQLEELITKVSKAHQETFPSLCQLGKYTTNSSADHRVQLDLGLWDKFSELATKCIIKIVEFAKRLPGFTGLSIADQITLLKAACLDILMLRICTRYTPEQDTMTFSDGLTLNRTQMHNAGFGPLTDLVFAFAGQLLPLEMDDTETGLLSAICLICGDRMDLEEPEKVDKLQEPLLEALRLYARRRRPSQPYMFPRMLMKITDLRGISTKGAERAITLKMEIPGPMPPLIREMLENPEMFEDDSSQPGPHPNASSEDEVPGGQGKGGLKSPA
Chain of human RAR-related Orphan Receptor gamma (RORg), RORC (gene 6097) (P51449 whole entry, looked up, the tested form may be a part): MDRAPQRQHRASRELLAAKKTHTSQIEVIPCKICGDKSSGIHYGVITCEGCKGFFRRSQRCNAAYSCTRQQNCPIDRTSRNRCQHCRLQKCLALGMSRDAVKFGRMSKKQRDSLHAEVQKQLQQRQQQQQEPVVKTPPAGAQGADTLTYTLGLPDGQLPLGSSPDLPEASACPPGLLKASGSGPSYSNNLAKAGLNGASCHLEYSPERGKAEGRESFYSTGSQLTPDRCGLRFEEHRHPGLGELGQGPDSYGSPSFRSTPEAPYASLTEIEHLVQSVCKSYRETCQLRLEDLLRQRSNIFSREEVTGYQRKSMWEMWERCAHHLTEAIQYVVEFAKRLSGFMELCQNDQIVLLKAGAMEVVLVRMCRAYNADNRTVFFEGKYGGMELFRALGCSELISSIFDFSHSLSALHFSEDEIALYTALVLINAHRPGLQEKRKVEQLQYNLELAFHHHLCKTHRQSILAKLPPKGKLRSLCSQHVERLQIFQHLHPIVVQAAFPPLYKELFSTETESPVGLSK
Chain of human Retinoic Acid Receptor beta (RARb), RARB (gene 5915) (P10826 whole entry, looked up, the tested form may be a part): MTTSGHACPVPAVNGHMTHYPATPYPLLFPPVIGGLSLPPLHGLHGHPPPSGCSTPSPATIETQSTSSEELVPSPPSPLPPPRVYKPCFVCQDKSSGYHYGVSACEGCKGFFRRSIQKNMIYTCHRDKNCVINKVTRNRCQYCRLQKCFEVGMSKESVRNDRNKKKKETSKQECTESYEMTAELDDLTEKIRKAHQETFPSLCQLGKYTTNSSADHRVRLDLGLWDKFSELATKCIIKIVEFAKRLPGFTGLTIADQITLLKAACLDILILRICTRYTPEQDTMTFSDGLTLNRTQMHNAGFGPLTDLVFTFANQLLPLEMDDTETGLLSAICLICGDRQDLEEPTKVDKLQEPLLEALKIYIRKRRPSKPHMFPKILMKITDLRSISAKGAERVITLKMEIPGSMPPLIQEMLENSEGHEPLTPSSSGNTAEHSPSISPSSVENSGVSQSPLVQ
Chain of human RAR-related Orphan Receptor beta (RORb), RORB (gene 6096) (Q92753 whole entry, looked up, the tested form may be a part): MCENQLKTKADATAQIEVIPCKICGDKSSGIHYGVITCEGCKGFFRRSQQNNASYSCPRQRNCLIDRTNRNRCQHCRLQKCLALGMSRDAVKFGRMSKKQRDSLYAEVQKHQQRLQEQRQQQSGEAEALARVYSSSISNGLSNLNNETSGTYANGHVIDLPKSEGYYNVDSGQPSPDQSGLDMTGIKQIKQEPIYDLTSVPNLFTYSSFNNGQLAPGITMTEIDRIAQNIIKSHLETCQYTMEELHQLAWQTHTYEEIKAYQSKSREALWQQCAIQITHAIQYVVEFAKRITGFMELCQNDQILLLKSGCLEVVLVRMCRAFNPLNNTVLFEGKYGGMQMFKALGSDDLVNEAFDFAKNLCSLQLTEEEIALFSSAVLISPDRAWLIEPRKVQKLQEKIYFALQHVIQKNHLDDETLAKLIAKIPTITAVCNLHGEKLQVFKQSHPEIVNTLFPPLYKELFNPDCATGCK
Chain of Cellular tumor antigen p53 (Homo sapiens) (P04637 whole entry, looked up, the tested form may be a part): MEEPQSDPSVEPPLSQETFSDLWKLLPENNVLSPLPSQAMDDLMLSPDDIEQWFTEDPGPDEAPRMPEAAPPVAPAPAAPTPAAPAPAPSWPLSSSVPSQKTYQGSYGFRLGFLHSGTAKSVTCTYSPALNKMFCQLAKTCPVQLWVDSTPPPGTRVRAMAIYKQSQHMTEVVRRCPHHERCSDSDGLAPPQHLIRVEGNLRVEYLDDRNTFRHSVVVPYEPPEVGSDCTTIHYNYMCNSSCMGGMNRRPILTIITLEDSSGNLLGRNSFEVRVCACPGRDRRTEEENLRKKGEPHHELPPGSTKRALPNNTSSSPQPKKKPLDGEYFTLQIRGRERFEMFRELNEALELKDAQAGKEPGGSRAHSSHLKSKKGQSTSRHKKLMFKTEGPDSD
Chain of Peroxisome proliferator-activated receptor gamma (Homo sapiens) (P37231 whole entry, looked up, the tested form may be a part): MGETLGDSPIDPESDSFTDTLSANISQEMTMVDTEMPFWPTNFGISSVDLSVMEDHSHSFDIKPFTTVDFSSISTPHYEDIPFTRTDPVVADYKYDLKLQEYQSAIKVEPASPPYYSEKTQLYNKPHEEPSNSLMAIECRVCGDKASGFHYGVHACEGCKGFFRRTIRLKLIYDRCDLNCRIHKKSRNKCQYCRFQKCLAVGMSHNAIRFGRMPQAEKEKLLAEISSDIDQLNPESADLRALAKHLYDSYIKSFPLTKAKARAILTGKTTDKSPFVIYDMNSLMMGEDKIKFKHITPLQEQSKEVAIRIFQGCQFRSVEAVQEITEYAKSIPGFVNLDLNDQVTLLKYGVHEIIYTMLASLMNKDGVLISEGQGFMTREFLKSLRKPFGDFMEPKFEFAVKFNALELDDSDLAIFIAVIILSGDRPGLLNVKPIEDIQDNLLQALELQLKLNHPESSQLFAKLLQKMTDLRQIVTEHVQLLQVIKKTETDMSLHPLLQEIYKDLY
Chain of human Peroxisome Proliferator-activated Receptor alpha (PPARa), PPARA (gene 5465) (Q07869 whole entry, looked up, the tested form may be a part): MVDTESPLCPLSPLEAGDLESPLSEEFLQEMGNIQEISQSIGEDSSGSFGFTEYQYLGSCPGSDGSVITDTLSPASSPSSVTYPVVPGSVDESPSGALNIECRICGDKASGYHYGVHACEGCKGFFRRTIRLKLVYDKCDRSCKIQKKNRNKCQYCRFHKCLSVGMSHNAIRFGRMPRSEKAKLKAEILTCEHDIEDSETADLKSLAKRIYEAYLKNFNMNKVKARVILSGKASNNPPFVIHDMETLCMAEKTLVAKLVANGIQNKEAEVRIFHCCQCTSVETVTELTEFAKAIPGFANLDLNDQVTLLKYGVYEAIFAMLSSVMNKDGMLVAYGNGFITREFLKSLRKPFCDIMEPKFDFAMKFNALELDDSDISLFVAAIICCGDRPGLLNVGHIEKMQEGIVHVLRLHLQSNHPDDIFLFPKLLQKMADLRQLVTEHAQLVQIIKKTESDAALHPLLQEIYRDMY

With `COc1ccc2nc(N)sc2c1`, the result in test [1], in test [2], in [4], in test [5], in [6] and in test [7] was inactive. Further, the result in test [8], in test [9], in test [10], in test [11], in test [12] and in [13] was inactive. In addition, in test [14], the outcome was inactive. Besides, the AC50 in test [3] was 13.9 µM (active).
For the molecule `COC(=O)c1c(C)cc(O)c(C)c1O`, the call in test [1], in test [2], in test [15], in [16], in test [17] and in test [10] was inactive. Besides, the result in test [11] and in test [12] was inactive.
With `O=C1C(N(CO)C(=O)NCO)N(CO)C(=O)N1CO` (stereo unspecified), the result in test [1], in test [2], in test [4], in test [15], in test [18] and in [19] was inactive. Further, the call in test [10], in test [12], in test [13] and in test [14] was inactive.
Regarding `CCOC(=O)NNc1nncc2ccccc12`, the molecule was called inactive in test [1], in [2], in test [4], in test [15], in test [17] and in test [18]. For the same molecule, the molecule was called inactive in test [11] and in test [12].
For `NC(=O)c1ccccc1O`, the molecule was called inactive in test [1], in test [2], in test [3], in [15], in test [17] and in [11].
On to `CC(=O)Nc1ccc2c(c1)Cc1cc(NC(C)=O)ccc1-2`, for which the molecule was classed as inactive in [1], in [2], in test [4], in test [15] and in test [17].
For the molecule `COC(=O)c1ccc2cc(C(=O)OC)ccc2c1`, the molecule was called inactive in test [1], in test [2], in test [4], in test [15], in test [16] and in test [11]. Further, the result in test [12] and in test [13] was inactive. Further, in test [10], the AC50 was 26.3 µM (active).
Regarding `C=C(C)C(=O)OCCOc1ccccc1`, the outcome in test [1], in test [2], in test [4], in test [16] and in [11] was inactive. Besides, the AC50 in test [3] is 67.1 µM (active); in test [10], 28.5 µM (active).
For the molecule `Nc1ccc2cc3ccccc3cc2c1`, the molecule was classed as inactive in [1], in test [2], in test [4], in [16], in test [17] and in test [18]. Further, the molecule was classed as inactive in [11], in test [12], in test [13] and in test [14]. The half-maximal activity concentration (AC50) in test [3] is 47 µM (active); in test [10], 26.8 µM (active).
For `c1ccc(CNCc2ccccc2)cc1`, the call in [1], in test [2], in test [4], in test [15], in [17] and in [10] was inactive. Moreover, the outcome in test [11] and in test [14] was inactive.
In the case of `CCCCCCCC/C=C\CCCCCCCC(=O)O`, the molecule was classed as inactive in [1], in [2], in test [4], in test [15] and in test [11]. The AC50 in [16] is 21.8 µM (active); in test [17], 100 µM (active); in test [10] it was 18.8 µM (active).
`N[C@H]1C(O)O[C@H](CO)[C@H](O)[C@@H]1O` (stereo partly specified): the result in test [1], in test [2], in [4] and in test [15] was inactive.
For the molecule `S=C(NC1CCCCC1)NC1CCCCC1`, the molecule was called inactive in test [1], in test [2], in test [5], in test [6], in test [7] and in test [16]. Besides, the outcome in [17], in test [8], in test [9], in test [10] and in test [12] was inactive. Besides, the AC50 in [11] was 8.05 µM (active).
